Bioassay records: PubChem BioAssay, several laboratories
CSC inhib: blocks cancer stem cells. cancer stem cell-like cells viability, luminescence. inhibition, % at 7.5 µM. 1.1% of 300,000 active. AID 2717; in the data active = inhibition above about 75%; tested in HMLE shEcad cells
Mdm2-MdmX inh: disrupts the human Mdm2-MdmX interaction; SaOS-2 split-luciferase Mdm2/MdmX complementation, luminescence; AID 485346; 3% of 330,000 active; inhibition, % at 8 µM;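 active = inhibition of at least 50% at 8 µM in the primary screen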
Target sequence (O15151 whole entry, looked up): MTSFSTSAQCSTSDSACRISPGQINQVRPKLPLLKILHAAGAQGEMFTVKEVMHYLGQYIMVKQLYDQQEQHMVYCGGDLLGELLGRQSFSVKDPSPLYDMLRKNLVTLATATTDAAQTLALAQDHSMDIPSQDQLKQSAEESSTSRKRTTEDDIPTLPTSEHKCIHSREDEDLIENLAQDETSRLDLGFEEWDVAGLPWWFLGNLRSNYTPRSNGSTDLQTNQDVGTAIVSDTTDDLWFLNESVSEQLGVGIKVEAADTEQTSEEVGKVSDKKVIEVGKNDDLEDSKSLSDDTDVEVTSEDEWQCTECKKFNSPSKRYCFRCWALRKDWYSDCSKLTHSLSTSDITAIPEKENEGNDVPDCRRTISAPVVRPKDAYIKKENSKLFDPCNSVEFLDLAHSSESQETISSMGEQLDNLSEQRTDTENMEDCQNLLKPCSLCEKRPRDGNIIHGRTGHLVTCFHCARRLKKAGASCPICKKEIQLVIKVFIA
Target sequence (Q00987 whole entry, looked up): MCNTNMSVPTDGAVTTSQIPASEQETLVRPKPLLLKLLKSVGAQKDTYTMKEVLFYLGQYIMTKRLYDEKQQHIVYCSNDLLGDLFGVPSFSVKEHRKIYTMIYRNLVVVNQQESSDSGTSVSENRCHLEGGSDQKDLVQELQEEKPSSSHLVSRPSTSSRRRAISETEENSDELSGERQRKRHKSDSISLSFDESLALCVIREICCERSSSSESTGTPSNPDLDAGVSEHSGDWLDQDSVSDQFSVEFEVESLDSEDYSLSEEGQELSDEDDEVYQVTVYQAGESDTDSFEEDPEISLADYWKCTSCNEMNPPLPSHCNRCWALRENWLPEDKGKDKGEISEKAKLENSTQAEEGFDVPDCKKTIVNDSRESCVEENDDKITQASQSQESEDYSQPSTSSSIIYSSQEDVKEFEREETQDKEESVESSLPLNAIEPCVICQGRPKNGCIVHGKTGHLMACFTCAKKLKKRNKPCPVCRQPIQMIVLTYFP
MPTP block: permeability transition pore inhibition | isolated mouse mitochondria, Ca2+ swelling absorbance, 30 min | inhibition, % at 10 µM | 1.4% of 360,000 active;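 active = inhibition of 50% or more, scaled per plate between neutral and stimulator controls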;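 note: 0% = DMSO wells given calcium and 100% = 1 mM EGTA wells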
Calb FLC: affects C. albicans growth with fluconazole; growth inhibition, % (no concentration beside the values); C. albicans CaCi-2 (fluconazole-resistant clinical isolate) + fluconazole, Alamar Blue growth, 48 h; AID 1979; 0.57% of 300,000 active;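 active = growth inhibition above about 58% in most replicates, limit read from the data, passing the limit was not always enough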;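 note: all wells also contain fluconazole at 8 µg/ml as a sub-toxic cotreatment; 0% = median of DMSO wells and 100% = median of geldanamycin control wells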
Beta cell apopt: blocks beta cell apoptosis | INS-1E cytokine-induced death, ATP luminescence, 48 h; percent of positive-control rescue, neutral wells zero | protection from apoptosis, % (no concentration beside the values) | 0.8% of 300,000 active;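 active = Every replicate reaches about 75%, or at least half do and their mean reaches it too, limit read from the data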;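 note: 0% = cytokine-treated negative control wells and 100% = positive control rescue; higher means more ATP so stronger rescue from cytokine killing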
MPTP counter: mitochondrial membrane potential, counter-screen; shares compounds with MPTP block; isolated mitochondria, Rhodamine 123 fluorescence; inhibition, % at 10 µM; 78% of 5,000 active; AID 624504; in the data active = inhibition above about 22%;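 note: 0% = DMSO vehicle and 100% = positive control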
MPTP abs DR: dose response confirmation of mitochondrial permeability transition pore inhibitors | shares compounds with MPTP block | isolated mitochondria swelling, absorbance | IC50, µM | 58% of 780 active | AID 651561; in the data active = IC50 below about 20 µM
MPTP counter DR: active in counter-screen for permeability transition pore inhibitors; 49% of 780 active; isolated mitochondria counterscreen, fluorescence read-out; IC50, µM; shares compounds with MPTP block; in the data active = IC50 below about 80 µM
The depositor's hits bear a star; i = inactive; x = no result given. Hits are enriched below; roughly 4.8% of the tested compounds scored in any of these assays.

SMILES | CSC inhib | Mdm2-MdmX inh | MPTP block | Calb FLC | Beta cell apopt | MPTP counter | others
CCN1CCN(c2cc(SC(C)C)nc(-c3ccc(OC)cc3)n2)CC1 | x | x | 78* | -11 | x | -16 | MPTP abs DR=10*;MPTP counter DR=62*
CCOC(=O)Cc1ccc(Nc2nc(NCc3cccs3)nc3ccsc23)cc1 | x | x | 2 | x | x | x
CCOC(=O)Cc1cc(=O)n2[nH]cc(-c3cccc(Br)c3)c2n1 | 27 | 14 | -4 | 10 | 1 | x
Cc1ccc(-n2ncc3c(SCc4cccnc4)ncnc32)c(C)c1 | x | x | 88* | 47 | x | 82*
CN(C(=O)CSc1nnc(COc2ccccc2F)n1N)C1CCS(=O)(=O)C1 (stereo not given) | 4 | 5 | 0 | 2 | 3 | x
C=CC[C@@H](CC(=O)N[C@H](CO)Cc1ccccc1)C(=O)N[C@H](COC(=O)[C@@H](CC=C)CC(=O)OC(C)(C)C)Cc1ccccc1 | x | 4 | 0 | x | 3 | x
COC(=O)C1=CN(c2ccccc2OC)C(N)=C(C#N)C1c1cccc([N+](=O)[O-])c1 (stereo not given) | x | x | 0 | x | x | x
Cc1ccc2nc(Cl)c(/C=N/NC(=O)[C@H]3C[C@@H]3c3ccccc3)cc2c1 | 8 | 5 | 14 | -2 | 5 | x
O=C(NNC1=Nc2cccc3cccc1c23)c1ccc(Br)cc1 | 21 | x | 83* | -4 | 60 | 67*
c1ccc2c(c1)ncn2CCCCOc1ccc2c(c1)CCC2 | 0 | 14 | 88* | -14 | 91* | 96*
c1ccc2sc(NC3=NCN(C4CCCCCC4)CN3)nc2c1 | -11 | -10 | 95* | 4 | -1 | 20
O=C(Nc1ccc(N2CCCCC2)c(S(=O)(=O)Nc2ccccc2Cl)c1)c1cccnc1 | 63 | 30 | 2 | x | 4 | x
O=C(CSc1nc(-c2cccs2)cc(C(F)(F)F)n1)Nc1cc(OCC(F)(F)C(F)F)cc([N+](=O)[O-])c1 | -13 | 7 | 93* | 11 | 21 | 80*
O=C(NCc1ccc2c(c1)CCO2)Nc1cccc(C(F)(F)F)c1 | 16 | 15 | 67* | -3 | 3 | 83*
CCN(CC)CCn1c(=N)n(CC(O)COc2ccccc2)c2ccccc21 (stereo not given) | -3 | 30 | 0 | 4 | 12 | x
O=C(/C=C/NNC(=O)c1cccc(Br)c1)c1cccc(Br)c1 | x | 49 | 51* | -8 | x | 58*
Cc1ccc(SCc2cc(=O)n3ccsc3n2)c(C)c1 | x | -87 | x | -7 | -13 | x
O=C(Nc1ccc(N2CCCC2)c(S(=O)(=O)Nc2cccc(C(F)(F)F)c2)c1)c1cccs1 | 15 | 15 | 74* | 1 | 1 | 50*
O=C(N/N=C/c1ccco1)c1cc2ccccc2o1 | -3 | 9 | -1 | x | 2 | x
CC(C)c1ccc(NNC(=O)C2CCC2)cc1 | 29 | -7 | 5 | 4 | x | x
CCC(CC)NC(=O)Nc1ccc(F)c(Cl)c1 | -2 | -4 | 71* | -7 | 2 | 84*
COc1ccc(Nc2ncnc3sc(-c4ccccc4)cc23)cc1 | 36 | 28 | 71* | -3 | 4 | 61*
O=S(=O)(c1ccccc1)N1CCN(c2cc(-c3ccccc3)nc3ncnn23)CC1 | x | -15 | 82* | -5 | 29 | 78*
FC(F)(F)c1cccc(NC(=S)NCc2ccccc2)c1 | 7 | 30 | 106* | -62 | -1 | 115*
COc1ccc(/C(C)=N/NC2=NCCN2)cc1Cl | 2 | 21 | -2 | 17 | 8 | x
SMILES | CSC inhib | Mdm2-MdmX inh | MPTP block | Calb FLC | Beta cell apopt | MPTP counter | others
Cc1ccc(OCCNS(=O)(=O)c2ccc(N3CCCC3=O)cc2)cc1 | -1 | 20 | 84* | 10 | x | 70*
Cc1nnc(NC(=O)CSc2ncnc3scc(-c4ccccc4)c23)s1 | 40 | 12 | 6 | 9 | -1 | x
Oc1cccc(NC(=S)Nc2ccc(SC(F)F)cc2)c1 | -2 | 2 | 91* | 4 | 3 | 84*
CCOc1ccccc1NC(=O)C1CCN(C(=O)C2CC(=O)N(c3ccc(C)cc3)C2)CC1 (stereo not given) | -18 | 20 | 1 | 1 | -3 | x
COc1ccc(C)cc1S(=O)(=O)NC(C)C(=O)NC1CC1 (stereo not given) | 6 | -7 | 2 | 4 | -6 | x
COc1ccc(Cl)c2sc(N(CCN(C)C)C(=O)c3ccc4c(c3)OCCO4)nc12 | -9 | 33 | 74* | -13 | x | -13 | MPTP abs DR=i;MPTP counter DR=50*
CCN1CCN(c2nc(N)c([N+](=O)[O-])c(Nc3ccc(C)c(C)c3)n2)CC1 | -3 | 44 | 81* | 13 | 8 | -2 | MPTP abs DR=i;MPTP counter DR=77*
O=C(O)c1ccccc1C(=O)Nc1ccc(Nc2ccc([N+](=O)[O-])cc2[N+](=O)[O-])cc1 | -11 | 20 | 1 | 2 | 1 | x
COc1ccc(NC(=O)C2Cc3c(-c4cccc(F)c4)ccnc3O2)cc1OC (stereo not given) | x | x | 68* | x | x | 65*
Cc1cc2nc(C(C)(C)C)c(CC3CCCCC3)n2c(C)c1Br | x | x | 5 | x | x | x
CCNC(=O)c1cc2c(c(-c3cccc(-c4cccc(C(=O)N(C)C)c4)c3)n1)[C@@H](CCO)N(S(=O)C(C)(C)C)C2 (stereo not given in full) | x | x | 1 | x | x | x
CC(CCCC(C)(C)O)NC(=O)c1cc(COc2ccc3ncccc3c2)on1 (stereo not given) | -6 | 16 | 92* | 26 | 88* | 79*
Cc1nnc2c3ccccc3c(Cl)nn12 | 2 | 7 | 0 | -3 | -4 | x
S=C(Nc1cccc(Br)c1)c1ccccc1 | 5 | 2 | 53* | 1 | -3 | 71*
Cc1cc(OCCCC(=O)NCCc2nnc3ccccn23)ccc1Cl | 2 | 3 | -1 | x | -4 | x
CCn1c(COC(=O)CNC(=O)c2ccccc2)nc2cc(S(=O)(=O)N(C)C)ccc21 | 6 | 19 | -1 | 7 | -6 | x
Cc1cc(Cl)ccc1NC(=O)NC1CCN(S(=O)(=O)c2ccc(F)cc2)CC1 | 2 | 34 | 59* | -5 | 3 | 76*
O=C(C=Cc1ccccc1O)c1ccccc1O | x | x | 72* | x | x | 89*
COc1ccc(N2CCC(CNC(=O)Nc3ccc(Cl)cc3)C2)cc1 (stereo not given) | 30 | 9 | 91* | -1 | 10 | 75*
Cc1ccc(NC(=O)CSc2nnc(C)n2C2CC2)cc1S(=O)(=O)N1CCOCC1 | x | 1 | -1 | x | -5 | x
